Data: PubChem BioAssay AID1159606 (Sanford-Burnham Center for Chemical Genomics, 2016)
Out of some 360,000 compounds screened, about 7,300 (2%) were called active. Rule as the data show it: active = inhibition above about 50%; inactive = the rest. For the sample, actives were picked, then their nearest neighbours and some compounds at random.

Assay: inhibitors of TWEAK-Fn14 signaling, primary screen, luciferase reporter cells, uHTS (AID 1159606)
Conditions: TWEAK-stimulated Fn14 reporter cells, luciferase luminescence, 8 h; at 10 µM; hits give high values

Row | Structure (SMILES) | inhibition
1 | O=C(Nc1cccc(NC(=O)N2CCN(c3ccccc3)CC2)c1)N1CCN(c2ccccc2)CC1 | 86.3% (active)
2 | O=C(Nc1cccc(S(=O)(=O)N2CCCCC2)c1)c1cncc(Br)c1 | 20.6% (inactive)
3 | O=C(Nc1ccc(OC(F)(F)F)cc1)c1ccc2c(c1)no[n+]2[O-] | 60.4% (active)
4 | CC(Oc1ccc(F)cc1)C(=O)Nc1ccccc1C(=O)NC1CC1 (stereo not drawn) | 8.99% (inactive)
5 | COc1cccc(/C=C/c2ccc3ccccc3n2)c1OC(C)=O | 86.8% (active)
6 | Cc1ccccc1CC1(CO)CCCN(Cc2ccc3c(c2)OCCO3)C1 (stereo not drawn) | 6.31% (inactive)
7 | CC(C)Sc1ncnc2c1cnn2-c1ccccc1 | 15.4% (inactive)
8 | O=C(O)CCn1c(O)c(C=C2N=c3ccccc3=N2)sc1=S | 90.8% (active)
9 | CNC(=O)C1CN(C(=O)c2cccc(S(=O)(=O)N3CCc4ccccc43)c2)c2ccccc2O1 (stereo not drawn) | 11.3% (inactive)
10 | C=CCNc1nnc(SCC(=O)N2CCCCC2)c2ccccc12 | 16.3% (inactive)
11 | COC(=O)C1(C(=O)OC)C/C=C\CN(S(=O)(=O)c2ccccc2[N+](=O)[O-])CCC1 | -4.25% (inactive)
12 | CCSc1nc(=S)n(CC)c(C)c1C(C)=O | -1.72% (inactive)
13 | CC(C)c1ccccc1OCC(O)CN(CC(O)COc1cccc2ccccc12)C(C)C (stereo not drawn) | -15% (inactive)
14 | CN(Cc1cccc2ncccc12)C(=O)CC1C(=O)NCCN1Cc1ccc(F)cc1 (stereo not drawn) | -1.61% (inactive)
15 | COc1ccc(NC(=O)CN(C)C(=O)CNC(=O)C2CCCCC2)cc1 | -2.69% (inactive)
16 | CCOc1ccc(Cn2c(SCCCCC#N)nc3c2c(=O)n(C)c(=O)n3C)cc1OCC | -21.4% (inactive)
17 | CCOc1cc(/C=N/NC(=O)c2ccncc2)cc(Br)c1O | -8.09% (inactive)
18 | CCN1CCC(O)(/C=C/c2ccc(C)cc2)C(C(=O)/C=C/c2ccc(C)cc2)C1 (stereo not drawn) | 88.3% (active)
19 | O=S(=O)(NCC1CCCO1)c1cnc(Cl)c(Cl)c1 (stereo not drawn) | 61.4% (active)
20 | OC(c1ccccc1)(c1ccccc1)C1CCN(CCCOc2ccccc2)CC1 | 1.25% (inactive)
21 | CC1CN(C(=O)c2cc(COc3c(F)cccc3F)on2)CCN1C (stereo not drawn) | -6.71% (inactive)
22 | O=C(COC(=O)c1ccccc1)c1ccc2c(c1)OCCO2 | 77.6% (active)
23 | Oc1c(CN2CCN(c3ccc(F)cc3)CC2)cc(Cl)c2cccnc12 | 104% (active)
24 | O=C1NC(c2ccncc2)Nc2sc3c(c21)CCCC3 (stereo not drawn) | -14.9% (inactive)

Row | Structure (SMILES) | inhibition
25 | Cn1c(SCC(=O)Nc2ccc(Cl)cc2)nc(O)cc1=O | 80.5% (active)
26 | CCCCN1C(=O)c2ccc(C(=O)Nc3ccc(S(=O)(=O)N(C)C)cc3)cc2C1=O | 33.8% (inactive)
27 | COCCn1c(N)c(NCc2ccccc2)c(=O)[nH]c1=O | -0.79% (inactive)
28 | Cc1ccccc1NC(=O)NC1(C(=O)N2CCCC2)CCCCC1 | -3.42% (inactive)
29 | Cc1ccc(OCC(=O)c2cc(C)n(Cc3ccco3)c2C)c([N+](=O)[O-])n1 | 42.9% (inactive)
30 | Cc1cc(Cl)ccc1-c1nc(NCCN(C)C)nc2ccsc12 | -11.1% (inactive)
31 | COc1ccc(CC(=O)NC2CCSc3ccccc32)cc1OC (stereo not drawn) | 2.41% (inactive)
32 | O=C(Nc1cc(C(F)(F)F)ccc1Cl)c1cc2nc3c(c(C(F)(F)F)n2n1)CCCC3 | 76.7% (active)
33 | CCCCCN(C(=O)CCC(=O)OCCOc1ccc(OC)cc1)c1c(N)n(CCCC)c(=O)[nH]c1=O | -5.75% (inactive)
34 | O=C(NCCC1=CCCCC1)c1ccc(-n2cncn2)cc1 | -8.52% (inactive)
35 | Cc1cccc(NC(=O)/C=C/c2ccc3c(c2)OCO3)n1 | 23.5% (inactive)
36 | COCc1nnc(NC(=O)c2ccc3c(c2)OCO3)s1 | 14.7% (inactive)
37 | CCCCCCCCN1C(=O)[C@H](CC(=O)NCc2cccc3ccccc23)C[C@@]2(C(=O)OC)CCCCC=C12 | -1.79% (inactive)
38 | CCCc1cc(C(=O)Nc2ccc(Cl)cn2)cs1 | 58.8% (active)
39 | O=C1NC[C@H](CCCCN2C[C@H](Cc3ccc(O)cc3)N(CC3CCCCC3)C(=O)C2=O)N(CCc2ccccc2)C1=O | 2.86% (inactive)
40 | O=C1C(Sc2cccc(F)c2)=C[C@@]2(O)CC[C@@H](O)[C@]1(Sc1cccc(F)c1)[C@H]2O | 31.5% (inactive)
41 | COC(=O)c1ccc(NS(=O)(=O)c2cc3c4c(c2)C(C)C(=O)N4CCC3)cc1 (stereo not drawn) | 9.82% (inactive)
42 | O=C(COC(=O)c1cc(=O)[nH]c2ccccc12)NCc1cccc(Cl)c1 | -18.6% (inactive)
43 | CCc1ccc2c(c1)C1(NN=C(c3ccccc3)S1)C(=O)N2 (stereo not drawn) | 87.5% (active)
44 | CCCn1c(N)c(C(=O)CSc2nnc(Cc3cccs3)n2C2CC2)c(=O)[nH]c1=O | -4.97% (inactive)
45 | COc1cc(OC)cc(C(=O)NCCSCc2ccc(Cl)cc2)c1 | 0.23% (inactive)
46 | CCC1OC(C2CC2)CC2=C1C(=O)OC(C)(C)O2 (stereo not drawn) | 6.62% (inactive)
47 | O=C1CCCCC1Sc1ccc(Cl)cc1[N+](=O)[O-] (stereo not drawn) | 5.84% (inactive)
48 | CC(=O)c1ccc(NC(=S)N(Cc2ccccc2)C(C)C2CC2)cc1 (stereo not drawn) | 11.1% (inactive)

Row | Structure (SMILES) | inhibition
49 | C=CCc1cc(S(=O)(=O)c2ccc(O)c(CC=C)c2)ccc1O | 30.9% (inactive)
50 | O=C1NNC(c2ccccc2)=N/C1=C\c1ccc(Cl)cc1 | 16.8% (inactive)
51 | Cc1cc(S(=O)(=O)N2CCOCC2)ccc1OCC(=O)Nc1cccc(C(F)(F)F)c1 | 21.1% (inactive)
52 | O=S1(=O)CC(N2CCN(CCO)CC2)CN1C1CCCC1 (stereo not drawn) | 11.3% (inactive)
53 | Cc1cc(-c2n[nH]c(=S)n2/N=C/C(Br)=C/c2ccccc2)n[nH]1 | 95% (active)
54 | COc1cc2c(cc1OC)/C(=C/C(=O)c1ccc(NC(C)=O)cc1)NCC2 | -11.2% (inactive)
55 | CN1CCN(c2ccc([N+](=O)[O-])c(Sc3nc4ccccc4[nH]3)c2)CC1 | 17% (inactive)
56 | Cc1ccc(NS(=O)(=O)c2cc3c(cc2C)NC(=O)CO3)cc1 | 8.45% (inactive)
57 | O=C(OC1CC2CC1[C@H]1CCCCN1C2=O)N1CCOCC1 (stereo partly drawn) | 24.2% (inactive)
58 | O=C(Nc1cccc2ccccc12)c1[nH]c(-c2ccccc2)c2c1C(=O)N(C1CC1)C2=O | -46.7% (inactive)
59 | CCCCN1C(=O)CC(N2CCOCC2)C1=O (stereo not drawn) | -9.74% (inactive)
60 | O=C(CNC(=O)C(c1ccccc1)c1ccccc1)N/N=C\c1ccc2c(c1)OCO2 | -46.1% (inactive)
61 | O=C(NC1CC1)c1ccc(-c2ccccc2)cc1 | -4.49% (inactive)
62 | O=C1CCCCN1CCCC(=O)N1CCCC(Nc2ccc(F)cc2)C1 (stereo not drawn) | 10.3% (inactive)
63 | Cc1ccc(Cl)cc1N1CCN(C(=O)c2cccc3c(=O)c(C)c(-c4ccccc4)oc23)CC1 | 40.6% (inactive)
64 | COc1cc(/C=N/Nc2ccc(C)cc2)cc(Br)c1O | 4.13% (inactive)
65 | CCCCOC(=O)Nc1sc2nc(C)cc(C)c2c1-n1cccc1 | 0.84% (inactive)
66 | Cc1ccc(-c2nc3ccc(Br)cn3c2Cc2ccccc2C(F)(F)F)cc1 | 5.76% (inactive)
67 | O=C(Nc1ccc(N2CCCC2=O)cc1)c1cncc(Br)c1 | 50.3% (active)
68 | O=C(CSc1nnc(-c2cnccn2)n1Cc1ccco1)c1ccc(Cl)c(Cl)c1 | -5.31% (inactive)
69 | CCOc1cc2[nH]c(=S)n(CCN3CCCCC3C)c(=O)c2cc1OCC (stereo not drawn) | -2.73% (inactive)
70 | Cc1noc(C)c1C(=O)N(CC(=O)NC1CCCC1)Cc1ccccc1F | -13.7% (inactive)
71 | COc1ccc(-c2cc(C(F)(F)F)nc(S(C)(=O)=O)n2)cc1OC | 76.2% (active)
72 | CCC(c1nnnn1-c1ccc2c(c1)OCCO2)N1CCN(c2ccc(C(F)(F)F)cn2)CC1 (stereo not drawn) | 30.4% (inactive)

Row | Structure (SMILES) | inhibition
73 | CCCc1nc2scc(-c3ccc(C)cc3)c2c(=O)n1N | 17.3% (inactive)
74 | Cc1cccc(NC(=O)CCN2CC(C)CC(C)C2)c1 (stereo not drawn) | -9.11% (inactive)
75 | CC1CCN(C(=O)c2cccc(S(=O)(=O)N3CCCc4ccccc43)c2)CC1 | -0.65% (inactive)
76 | CCOC1CCCCC1NS(=O)(=O)c1ccc(Cl)cc1 (stereo not drawn) | 23.1% (inactive)
77 | CCCCCc1ccc(-c2ccc(C(=O)O)cc2)nc1 | 87.5% (active)
78 | CCCNC(=O)c1cc2c(c(-c3cccc(-c4ccc(C#N)cc4)c3)n1)[C@@H](CCO)N(C(=O)CC)C2 | -20.1% (inactive)
79 | O=C(NCc1ccc(F)cc1)c1cc(C2CCCCN2C(=O)C2CCCCC2)on1 (stereo not drawn) | 32.6% (inactive)
80 | CC1=NNC(=O)C1Cc1c(Cl)cccc1Cl (stereo not drawn) | 4.96% (inactive)
81 | COc1ccc(-c2[nH]ncc2/C=N/NC(=O)c2cc(Br)ccc2O)c(OC)c1 | 1.37% (inactive)
82 | CCOc1ccc2c(c1)c(=O)c(S(=O)(=O)c1ccc(C)cc1)cn2CC | -0.17% (inactive)
83 | CCCc1[nH]nc2c1C(C1CC=CCC1)C(C#N)=C(N)O2 (stereo not drawn) | 53.8% (active)
84 | Cc1ccc(-c2cc(N)on2)cc1 | -5.28% (inactive)
85 | O=S(=O)(Cc1ccc(Cl)cc1Cl)c1ccc(Cl)cc1 | 12.1% (inactive)
86 | O=S(=O)(NCc1ccccc1Cl)c1cnc[nH]1 | -2.25% (inactive)
87 | O=C(NC(=O)c1ccccc1)Nc1ccccc1O | 50.8% (active)
88 | COc1ccc(C2CC(=O)C=C(NCC3CCCO3)C2)cc1 (stereo not drawn) | -25.7% (inactive)
89 | O=C(COC(=O)/C=C/c1ccc(Cl)cc1)NC1CCS(=O)(=O)C1 (stereo not drawn) | -27.7% (inactive)
90 | CC(=O)c1cnn(-c2cc(Oc3ccc(F)cc3)ncn2)c1C | 8.07% (inactive)
91 | COc1cc(OC)c2c(-c3cccc(-c4cccc(N)c4)c3)cc(=O)oc2c1 | 54.3% (active)
92 | COc1ccc(Br)c2c1C(=O)CC2 | 22.5% (inactive)
93 | CCCOc1ccccc1-c1nc(SCCC(=O)O)n[nH]1 | -9.1% (inactive)
